{
  "source": "paper PMC11006913",
  "assay_in_all_cases": "PBM; 200 nM protein, PBS",
  "settings_in_all_cases": "dsDNA, one strand shown",
  "key": {"HOXB4 [1]": {"target": "HOXB4 (Homo sapiens, UniProt P17483 148-234)", "sequence (P17483 148-234)": "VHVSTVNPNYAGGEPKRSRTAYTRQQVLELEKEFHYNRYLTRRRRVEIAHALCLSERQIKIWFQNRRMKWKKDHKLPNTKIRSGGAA"}, "HOXA4 [2]": {"target": "HOXA4 (Homo sapiens, UniProt Q00056 201-287, W262R)", "sequence (Q00056 201-287 W262R)": "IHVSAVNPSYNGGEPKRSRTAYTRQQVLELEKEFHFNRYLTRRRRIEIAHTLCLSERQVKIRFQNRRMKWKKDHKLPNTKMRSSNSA"}, "ALX4 [3]": {"target": "ALX4 (Homo sapiens, UniProt Q9H161 200-286)", "sequence (Q9H161 200-286)": "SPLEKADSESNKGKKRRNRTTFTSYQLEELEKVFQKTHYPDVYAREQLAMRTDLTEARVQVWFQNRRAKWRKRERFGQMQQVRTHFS"}, "PAX4 [4]": {"target": "T1, PAX4 (Homo sapiens, UniProt O43316 9-242, R200K)", "T1 sequence": "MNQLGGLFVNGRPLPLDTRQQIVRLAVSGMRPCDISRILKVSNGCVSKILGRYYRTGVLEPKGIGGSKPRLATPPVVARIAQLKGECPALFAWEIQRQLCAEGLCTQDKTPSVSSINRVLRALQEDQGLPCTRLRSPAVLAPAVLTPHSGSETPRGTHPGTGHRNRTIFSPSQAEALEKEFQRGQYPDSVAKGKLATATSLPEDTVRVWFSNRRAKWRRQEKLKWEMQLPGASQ"}, "PAX4 [5]": {"target": "T2, PAX4 (Homo sapiens, UniProt O43316 9-242)", "T2 sequence": "T1 sequence with K192R"}, "ALX4 [6]": {"target": "ALX4 (Homo sapiens, UniProt Q9H161 200-286, Q225E)", "sequence (Q9H161 200-286 Q225E)": "as the sequence (Q9H161 200-286) above, with Q26E counted along it"}, "HOXA2 [7]": {"target": "HOXA2 (Homo sapiens, UniProt O43364 129-215, R185T)", "sequence (O43364 129-215 R185T)": "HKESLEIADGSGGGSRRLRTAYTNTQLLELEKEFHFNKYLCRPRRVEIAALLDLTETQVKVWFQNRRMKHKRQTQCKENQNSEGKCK"}, "HOXA4 [8]": {"target": "HOXA4 (Homo sapiens, UniProt Q00056 201-287, R217L)", "sequence (Q00056 201-287 R217L)": "as the sequence (Q00056 201-287 W262R) above, with R17L, R62W counted along it"}, "HOXB4 [9]": {"target": "HOXB4 (Homo sapiens, UniProt P17483 148-234, V174I)", "sequence (P17483 148-234 V174I)": "as the sequence (P17483 148-234) above, with V27I counted along it"}, "PAX4 [10]": {"target": "T3, PAX4 (Homo sapiens, UniProt O43316 9-242, R200Q)", "T3 sequence": "T1 sequence with K192Q"}, "HOXA2 [11]": {"target": "HOXA2 (Homo sapiens, UniProt O43364 129-215, R185K)", "sequence (O43364 129-215 R185K)": "as the sequence (O43364 129-215 R185T) above, with T57K counted along it"}, "PAX4 [12]": {"target": "T4, PAX4 (Homo sapiens, UniProt O43316 9-242, F177V)", "T4 sequence": "T1 sequence with F169V, K192R"}, "HOXA4 [13]": {"target": "HOXA4 (Homo sapiens, UniProt Q00056 201-287)", "sequence (Q00056 201-287)": "as the sequence (Q00056 201-287 W262R) above, with R62W counted along it"}, "VAX1 [14]": {"target": "VAX1 (Homo sapiens, UniProt Q5SQQ9 86-172)", "sequence (Q5SQQ9 86-172)": "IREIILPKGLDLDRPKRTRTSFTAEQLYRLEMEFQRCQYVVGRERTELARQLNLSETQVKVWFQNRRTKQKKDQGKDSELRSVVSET"}, "VAX1 [15]": {"target": "VAX1 (Homo sapiens, UniProt Q5SQQ9 86-172, T142I)", "sequence (Q5SQQ9 86-172 T142I)": "as the sequence (Q5SQQ9 86-172) above, with T57I counted along it"}, "PAX4 [16]": {"target": "T5, PAX4 (Homo sapiens, UniProt O43316 9-242, R227W)", "T5 sequence": "T1 sequence with K192R, R219W"}, "HOXA2 [17]": {"target": "HOXA2 (Homo sapiens, UniProt O43364 129-215, Y150S)", "sequence (O43364 129-215 Y150S)": "as the sequence (O43364 129-215 R185T) above, with Y22S, T57R counted along it"}, "HOXA4 [18]": {"target": "HOXA4 (Homo sapiens, UniProt Q00056 201-287, W262F)", "sequence (Q00056 201-287 W262F)": "as the sequence (Q00056 201-287 W262R) above, with R62F counted along it"}, "HOXA2 [19]": {"target": "HOXA2 (Homo sapiens, UniProt O43364 129-215)", "sequence (O43364 129-215)": "as the sequence (O43364 129-215 R185T) above, with T57R counted along it"}, "VAX1 [20]": {"target": "VAX1 (Homo sapiens, UniProt Q5SQQ9 86-172, K157R)", "sequence (Q5SQQ9 86-172 K157R)": "as the sequence (Q5SQQ9 86-172) above, with K72R counted along it"}, "HOXA7 [21]": {"target": "HOXA7 (Homo sapiens, UniProt P31268 116-202)", "sequence (P31268 116-202)": "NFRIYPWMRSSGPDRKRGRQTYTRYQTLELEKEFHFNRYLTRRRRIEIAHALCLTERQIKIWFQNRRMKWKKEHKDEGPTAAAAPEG"}, "ALX3 [22]": {"target": "ALX3 (Homo sapiens, UniProt O95076 139-225, N203Q)", "sequence (O95076 139-225 N203Q)": "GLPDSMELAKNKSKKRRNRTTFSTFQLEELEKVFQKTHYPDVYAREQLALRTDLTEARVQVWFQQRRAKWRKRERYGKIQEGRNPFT"}, "ALX3 [23]": {"target": "ALX3 (Homo sapiens, UniProt O95076 139-225)", "sequence (O95076 139-225)": "as the sequence (O95076 139-225 N203Q) above, with Q65N counted along it"}, "ALX3 [24]": {"target": "ALX3 (Homo sapiens, UniProt O95076 139-225, L168Q)", "sequence (O95076 139-225 L168Q)": "as the sequence (O95076 139-225 N203Q) above, with L30Q, Q65N counted along it"}, "ALX3 [25]": {"target": "ALX3 (Homo sapiens, UniProt O95076 139-225, L168V)", "sequence (O95076 139-225 L168V)": "as the sequence (O95076 139-225 N203Q) above, with L30V, Q65N counted along it"}, "HOXA7 [26]": {"target": "HOXA7 (Homo sapiens, UniProt P31268 116-202, W177C)", "sequence (P31268 116-202 W177C)": "as the sequence (P31268 116-202) above, with W62C counted along it"}, "ALX3 [27]": {"target": "ALX3 (Homo sapiens, UniProt O95076 139-225, N203S)", "sequence (O95076 139-225 N203S)": "as the sequence (O95076 139-225 N203Q) above, with Q65S counted along it"}, "HOXC9 [28]": {"target": "HOXC9 (Homo sapiens, UniProt P31274 178-260, K195R)", "sequence (P31274 178-260 K195R)": "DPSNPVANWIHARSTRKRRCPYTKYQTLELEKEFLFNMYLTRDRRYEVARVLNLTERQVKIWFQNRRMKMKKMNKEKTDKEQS"}, "HOXB6 [29]": {"target": "HOXB6 (Homo sapiens, UniProt P17509 132-218, K202E)", "sequence (P17509 132-218 K202E)": "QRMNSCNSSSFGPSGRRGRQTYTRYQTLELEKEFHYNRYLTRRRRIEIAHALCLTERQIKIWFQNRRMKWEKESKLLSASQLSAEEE"}, "NKX2-6": {"target": "T6, NKX2-6 (Homo sapiens, UniProt A6NCS4 118-204, R150C)", "T6 sequence": "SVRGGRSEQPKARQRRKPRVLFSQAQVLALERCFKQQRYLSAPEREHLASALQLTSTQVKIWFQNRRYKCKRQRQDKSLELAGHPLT"}, "HOXC9 [30]": {"target": "HOXC9 (Homo sapiens, UniProt P31274 178-260)", "sequence (P31274 178-260)": "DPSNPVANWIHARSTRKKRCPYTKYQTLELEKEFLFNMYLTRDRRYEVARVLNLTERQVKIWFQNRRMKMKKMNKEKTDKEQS"}, "HOXC9 [31]": {"target": "HOXC9 (Homo sapiens, UniProt P31274 178-260, R193K)", "sequence (P31274 178-260 R193K)": "as the sequence (P31274 178-260) above, with R16K counted along it"}, "HOXC9 [32]": {"target": "HOXC9 (Homo sapiens, UniProt P31274 178-260, R222W)", "sequence (P31274 178-260 R222W)": "as the sequence (P31274 178-260) above, with R45W counted along it"}, "HOXB6 [33]": {"target": "HOXB6 (Homo sapiens, UniProt P17509 132-218)", "sequence (P17509 132-218)": "as the sequence (P17509 132-218 K202E) above, with E71K counted along it"}},
  "note": "Substitutions are numbered along the chain they refer to.",
  "data": [
    {"sequence": "GATAATGA", "values": [
      {"measurement": "binding signal", "setting": "HOXB4 [1]", "result": "13.1 upbm affinity estimate (log intensity, higher = more binding, comparable within an allelic series)"},
      {"measurement": "binding signal", "setting": "HOXA4 [2]", "result": "10.7 upbm affinity estimate (log intensity, higher = more binding, comparable within an allelic series)"},
      {"measurement": "binding signal", "setting": "ALX4 [3]", "result": "12.7 upbm affinity estimate (log intensity, higher = more binding, comparable within an allelic series)"},
      {"measurement": "binding signal", "setting": "PAX4 [4]", "result": "11.2 upbm affinity estimate (log intensity, higher = more binding, comparable within an allelic series)"},
      {"measurement": "binding signal", "setting": "PAX4 [5]", "result": "11.4 upbm affinity estimate (log intensity, higher = more binding, comparable within an allelic series)"},
      {"measurement": "binding signal", "setting": "ALX4 [6]", "result": "11.2 upbm affinity estimate (log intensity, higher = more binding, comparable within an allelic series)"},
      {"measurement": "binding signal", "setting": "HOXA2 [7]", "result": "12.6 upbm affinity estimate (log intensity, higher = more binding, comparable within an allelic series)"},
      {"measurement": "binding signal", "setting": "HOXA4 [8]", "result": "12.3 upbm affinity estimate (log intensity, higher = more binding, comparable within an allelic series)"},
      {"measurement": "binding signal", "setting": "HOXB4 [9]", "result": "13.7 upbm affinity estimate (log intensity, higher = more binding, comparable within an allelic series)"},
      {"measurement": "binding signal", "setting": "PAX4 [10]", "result": "11.2 upbm affinity estimate (log intensity, higher = more binding, comparable within an allelic series)"},
      {"measurement": "binding signal", "setting": "HOXA2 [11]", "result": "13.3 upbm affinity estimate (log intensity, higher = more binding, comparable within an allelic series)"},
      {"measurement": "binding signal", "setting": "PAX4 [12]", "result": "10.3 upbm affinity estimate (log intensity, higher = more binding, comparable within an allelic series)"},
      {"measurement": "binding signal", "setting": "HOXA4 [13]", "result": "13.9 upbm affinity estimate (log intensity, higher = more binding, comparable within an allelic series)"},
      {"measurement": "binding signal", "setting": "VAX1 [14]", "result": "12.9 upbm affinity estimate (log intensity, higher = more binding, comparable within an allelic series)"},
      {"measurement": "binding signal", "setting": "VAX1 [15]", "result": "12.7 upbm affinity estimate (log intensity, higher = more binding, comparable within an allelic series)"},
      {"measurement": "binding signal", "setting": "PAX4 [16]", "result": "10.6 upbm affinity estimate (log intensity, higher = more binding, comparable within an allelic series)"},
      {"measurement": "binding signal", "setting": "HOXA2 [17]", "result": "10.9 upbm affinity estimate (log intensity, higher = more binding, comparable within an allelic series)"},
      {"measurement": "binding signal", "setting": "HOXA4 [18]", "result": "11.6 upbm affinity estimate (log intensity, higher = more binding, comparable within an allelic series)"},
      {"measurement": "binding signal", "setting": "HOXA2 [19]", "result": "12.3 upbm affinity estimate (log intensity, higher = more binding, comparable within an allelic series)"},
      {"measurement": "binding signal", "setting": "VAX1 [20]", "result": "12.5 upbm affinity estimate (log intensity, higher = more binding, comparable within an allelic series)"}
    ]},
    {"sequence": "CAGACCCC", "values": [
      {"measurement": "binding signal", "setting": "HOXB4 [1]", "result": "7.56 upbm affinity estimate (log intensity, higher = more binding, comparable within an allelic series)"},
      {"measurement": "binding signal", "setting": "HOXA7 [21]", "result": "8.69 upbm affinity estimate (log intensity, higher = more binding, comparable within an allelic series)"},
      {"measurement": "binding signal", "setting": "HOXB4 [9]", "result": "7.7 upbm affinity estimate (log intensity, higher = more binding, comparable within an allelic series)"},
      {"measurement": "binding signal", "setting": "ALX3 [22]", "result": "7.73 upbm affinity estimate (log intensity, higher = more binding, comparable within an allelic series)"},
      {"measurement": "binding signal", "setting": "ALX3 [23]", "result": "7.61 upbm affinity estimate (log intensity, higher = more binding, comparable within an allelic series)"},
      {"measurement": "binding signal", "setting": "VAX1 [14]", "result": "6.95 upbm affinity estimate (log intensity, higher = more binding, comparable within an allelic series)"},
      {"measurement": "binding signal", "setting": "ALX3 [24]", "result": "7.69 upbm affinity estimate (log intensity, higher = more binding, comparable within an allelic series)"},
      {"measurement": "binding signal", "setting": "ALX3 [25]", "result": "7.66 upbm affinity estimate (log intensity, higher = more binding, comparable within an allelic series)"},
      {"measurement": "binding signal", "setting": "VAX1 [15]", "result": "7.15 upbm affinity estimate (log intensity, higher = more binding, comparable within an allelic series)"},
      {"measurement": "binding signal", "setting": "HOXA7 [26]", "result": "8.53 upbm affinity estimate (log intensity, higher = more binding, comparable within an allelic series)"},
      {"measurement": "binding signal", "setting": "ALX3 [27]", "result": "7.74 upbm affinity estimate (log intensity, higher = more binding, comparable within an allelic series)"},
      {"measurement": "binding signal", "setting": "VAX1 [20]", "result": "6.94 upbm affinity estimate (log intensity, higher = more binding, comparable within an allelic series)"}
    ]},
    {"sequence": "CGGGGGTC", "values": [
      {"measurement": "binding signal", "setting": "HOXB4 [1]", "result": "7.85 upbm affinity estimate (log intensity, higher = more binding, comparable within an allelic series)"},
      {"measurement": "binding signal", "setting": "HOXC9 [28]", "result": "9.59 upbm affinity estimate (log intensity, higher = more binding, comparable within an allelic series)"},
      {"measurement": "binding signal", "setting": "HOXB6 [29]", "result": "8.98 upbm affinity estimate (log intensity, higher = more binding, comparable within an allelic series)"},
      {"measurement": "binding signal", "setting": "HOXB4 [9]", "result": "7.45 upbm affinity estimate (log intensity, higher = more binding, comparable within an allelic series)"},
      {"measurement": "binding signal", "setting": "NKX2-6", "result": "9.26 upbm affinity estimate (log intensity, higher = more binding, comparable within an allelic series)"},
      {"measurement": "binding signal", "setting": "HOXC9 [30]", "result": "9.65 upbm affinity estimate (log intensity, higher = more binding, comparable within an allelic series)"},
      {"measurement": "binding signal", "setting": "HOXC9 [31]", "result": "9.62 upbm affinity estimate (log intensity, higher = more binding, comparable within an allelic series)"},
      {"measurement": "binding signal", "setting": "HOXC9 [32]", "result": "9.59 upbm affinity estimate (log intensity, higher = more binding, comparable within an allelic series)"},
      {"measurement": "binding signal", "setting": "HOXB6 [33]", "result": "9.04 upbm affinity estimate (log intensity, higher = more binding, comparable within an allelic series)"}
    ]},
    {"sequence": "CATCATTA", "values": [
      {"measurement": "binding signal", "setting": "HOXB4 [1]", "result": "13.4 upbm affinity estimate (log intensity, higher = more binding, comparable within an allelic series)"},
      {"measurement": "binding signal", "setting": "HOXA4 [2]", "result": "10.8 upbm affinity estimate (log intensity, higher = more binding, comparable within an allelic series)"},
      {"measurement": "binding signal", "setting": "HOXA2 [7]", "result": "12.5 upbm affinity estimate (log intensity, higher = more binding, comparable within an allelic series)"},
      {"measurement": "binding signal", "setting": "HOXA4 [8]", "result": "12.3 upbm affinity estimate (log intensity, higher = more binding, comparable within an allelic series)"},
      {"measurement": "binding signal", "setting": "HOXB4 [9]", "result": "14 upbm affinity estimate (log intensity, higher = more binding, comparable within an allelic series)"},
      {"measurement": "binding signal", "setting": "HOXA2 [11]", "result": "13.2 upbm affinity estimate (log intensity, higher = more binding, comparable within an allelic series)"},
      {"measurement": "binding signal", "setting": "HOXA4 [13]", "result": "14 upbm affinity estimate (log intensity, higher = more binding, comparable within an allelic series)"},
      {"measurement": "binding signal", "setting": "VAX1 [14]", "result": "12.9 upbm affinity estimate (log intensity, higher = more binding, comparable within an allelic series)"},
      {"measurement": "binding signal", "setting": "VAX1 [15]", "result": "12.8 upbm affinity estimate (log intensity, higher = more binding, comparable within an allelic series)"},
      {"measurement": "binding signal", "setting": "HOXA2 [17]", "result": "11 upbm affinity estimate (log intensity, higher = more binding, comparable within an allelic series)"},
      {"measurement": "binding signal", "setting": "HOXA4 [18]", "result": "11.8 upbm affinity estimate (log intensity, higher = more binding, comparable within an allelic series)"},
      {"measurement": "binding signal", "setting": "HOXA2 [19]", "result": "12.3 upbm affinity estimate (log intensity, higher = more binding, comparable within an allelic series)"},
      {"measurement": "binding signal", "setting": "VAX1 [20]", "result": "12.7 upbm affinity estimate (log intensity, higher = more binding, comparable within an allelic series)"}
    ]}
  ]
}
